High-throughput results: PubChem BioAssay, National Center for Advancing Translational Sciences (NCATS)
Pf Dd2 inh: qHTS Primary assay for Inhibitors of Plasmodium falciparum Dd2 growth in vitro. Potency, µM (series often up to 28.9 µM), inactives show top-dose activity, negative = inhibition, most hits filed as inhibitors. AID 1347417, 2020. P. falciparum Dd2 growth, SYBR Green, 72 h. 120,000 compounds, 4.3% hits; active means well fitted inhibition curve with a large enough effect;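 further: plate controls were DMSO vehicle for no effect and reference drug for full effect; nearly all actives have a fitted effect of over 65% in size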
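Infected erythrocytes (Dd2, 0.3% parasitemia, 2.5% hematocrit final) are added to compound in RPMI-1640/Albumax II medium, grown 72 h at 37C in low oxygen, then lysed with saponin/Triton-X containing SYBR Green and read by fluorescence.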
An asterisk follows results filed as active; i = inactive; [ ] = dose if it differs, or a comment. The sample as a whole holds a higher share of hits than the screen did. Potency means the concentration at half of the fitted maximal effect.

SMILES | Pf Dd2 inh
CCOC(=O)c1cnc2ccc(OCC)cc2c1NCCc1ccc(OC)c(OC)c1 | 4.5µM*
c1ccc([C@@H]2CNC[C@H]2COc2ccncc2)nc1 | 40%
O=C(Nc1ccc(-c2nnc3n2CCCC3)cc1)c1ccc(Cl)cc1 | 5µM*
O=C(c1ccc(C(F)(F)F)cc1)N1CCC(N2CCCC2=O)CC1 | 13%
COc1cccc(C(=O)N2CCC3(CC2)N=C(c2ccc(Br)cc2)NO3)c1 | 7.9µM*
CN1CCN(CCC(=O)Nc2ccc(Cl)cc2)CC1 | i
CC(C)CCC(=O)N1C[C@@H](CO)[C@H](c2nc(-c3ccncc3)no2)C1 | 12%
CCC(=O)N1CCc2cc(Br)cc(S(=O)(=O)NCc3ccccc3)c21 | i
CCOCCCNC(=O)N1CCOc2ccc(CN(CC)CC)cc2C1 | i
O=C(CN1CCSc2ccccc21)N1CCN(c2ccc(F)cc2)CC1 | 3%
COc1ccc(-c2cc(C(=O)O)cc(S(=O)(=O)N3CCN(C)CC3)c2)cc1 | -2%
CC(C)c1nc2c(c(-c3ccc(O)cc3)n1)CN(C(=O)c1ccc(C(F)(F)F)cc1)CC2 | i
Cc1nnc(N2CCC(C(=O)NCc3cccc(Cl)c3)CC2)c2nn(-c3ccccc3)c(C)c12 | -1%
CNC(=O)[C@@H](c1ccccc1)N1CCC[C@H]1C(=O)N1CCOCC1 | 2%[44.1 µM]
Cc1ccc(NC(=O)N2CC(C(=O)N(C)C)C3(CCOCC3)C2)cc1C (stereo not drawn) | 6%
COc1ccccc1C1=NOC(C(=O)NC(C)(C)C)C1 (stereo not drawn) | -11%
COC(=O)CNC(=O)c1nc(-c2ccccc2OC)c2cnccn12 | 10%
FC(F)(F)c1cccc(CN2CCOC[C@H](Oc3cnccn3)C2)c1 | i
CC(C)CCC1=NC2(CCN(C(=O)C3CC34CCCC4)CC2)C(=O)N1 (stereo not drawn) | -22%
Cc1noc([C@@H](C)NC(=O)Nc2ccc(Cl)cc2)c1C(=O)O | -25%[44.1 µM]
COCCNC(=O)[C@H]1C[C@H](Oc2cccnc2)CN1C(=O)NC1CCCC1 | 10%
Cc1ccc(-n2nc(C)c([C@@H]3C=C[C@@H](NCc4ccc(N(C)C)cc4)C3)c2C)cc1Cl | -42%[44.1 µM]
CCCn1cnc(NC(=O)NC2CC(C)(C)NC(C)(C)C2)n1 | 0%
Cn1nc(C2CCNC2)c2c(C(=O)NCc3ccc(F)cc3)cc(C3CC3)nc21 (stereo not drawn) | -23%
O=C(Cc1ccc(F)cc1)N1CCC(Cc2nc(-c3ccc(F)cc3)no2)CC1 | 34%
SMILES | Pf Dd2 inh
Cc1ccc(NC(=O)c2oc3ccc(S(=O)(=O)N(C)C4CCCCC4)cc3c2C)c(C)c1 | i
CCc1ccc(C(=O)N2CCC3(CC2)N=C(c2cccc(Br)c2)NO3)cc1 | -13%
CCn1nc(CC(C)C)cc1C(=O)N1CCC2(CC1)CNC(=O)O2 | -7%
CCn1nccc1C(=O)N1CCC2(CC1)c1[nH]c3ccccc3c1CCN2C | i
Cc1c(-c2ccccc2)c(=O)oc2c(CN3CCN(C)CC3)c(O)ccc12 | 4µM*
O=C(Cc1ccccc1)N1CC[C@H]2COC(=O)N2c2cc(F)ccc2C1 | -3%[44.1 µM]
CC(C)(C)C(=O)N1CCc2nc(-c3ccccc3)nc(-c3ccc(Cl)cc3)c2C1 | 5µM*
COc1cccc(CN2C(=O)OC3(CCN(C(=O)c4cccc(C#N)c4)CC3)C2(C)c2cccnc2)c1 (stereo not drawn) | i
Cc1ccc(C2C=C(c3ccccc3)Nc3nc(NS(=O)(=O)c4ccc(C)cc4)nn32)cc1 (stereo not drawn) | -14%
Cc1ccccc1NC(=O)Nc1ccc2nc(N3CCN(C)CC3)cc(C)c2c1 | 2µM*
O=C(Nc1ccc(-c2cccc(F)c2)cc1)C1CCCN(C(=O)c2ccncc2)C1 (stereo not drawn) | 7.1µM*
Cc1cccc(Cn2cc(S(=O)(=O)c3ccccc3)c(=O)c3cc(F)c(N4CCOCC4)cc32)c1 | 8.9µM*
O=C(Nc1cccc(Cl)c1Cl)N1CCC2(CC1)SCC(=O)N2Cc1ccco1 | i
COc1ncccc1CN1CCC2(CC1)OC(=O)N(Cc1ccccc1C#N)C2(C)c1ccccc1 (stereo not drawn) | 4.5µM*
Cc1ccc(-c2cc3c(=O)n(CCNC(=O)c4ccc(N(C)C)cc4)ccn3n2)c(C)c1 | 10µM*
Cc1cc(-c2nc(C3CCOC3)no2)c2ccccc2n1 (stereo not drawn) | 1%
Cc1ccc(-c2nc3sc(CCNC(=O)c4ccco4)c(C)n3n2)cc1 | i
